This note sets out measurements from PubChem BioAssay.

Calls of active or inactive are those of the source.

Test [1] concerns PRMT1 (protein arginine N-methyltransferase 1). As to the kind of experiment: small molecules binding arginine methyltransferase PRMT1 – biochemical, small-molecule microarray, 635 nm fluorescence, primary screen (AID 1088).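 Also: binding of Prmt1 protein to compounds spotted on small-molecule microarray slides.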 The note with it: higher = more signal.
Test [2] in a line: growth effects on S. cerevisiae YJM789 – YJM789 clinical isolate, OD600, 24 h, basal, primary screen (AID 1089).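 Also: growth of clinical yeast isolate S. cerevisiae YJM 789 seeded 1000 cells per well; test concentration not given here.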 The note with it: higher = more signal, called active from +8 up or from −8 down.
Test [3] is described as follows: S. pombe growth modifiers, basal conditions – strain 972, OD600, 24 h, no modulator, primary screen (AID 1090).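 Also: basal condition with compound alone and no growth modifier present; test concentration not given here.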 As to conditions: S. pombe 972 growth, higher = more signal, called active from +8 up or from −8 down.
Test [4] can be described thus: budding yeast growth modifiers under rapamycin – strain BY4716, OD600, 96 h, primary screen (AID 1091). Also: test concentration not given here. As to conditions: S. cerevisiae BY4716 + rapamycin, higher = more signal, called active from +8 up or from −8 down.
Test [5] addresses Torsin-1A-interacting protein 2 (Homo sapiens) (UniProt Q8NFQ8). Put plainly: small molecules binding lysate-expressed LULL1 – cell lysate, human LULL1 lysate, 635/667 nm fluorescence, primary screen (AID 1092).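 Also: probe is lysate of COS7 cells overexpressing human LULL1; score merges per-feature 667 nm fluorescence with signal-to-noise.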 As to conditions: small-molecule microarray, hLULL1 lysate binding, 635 nm fluorescence; higher = more signal.
Test [6] in a line: optical density change of DRC41 E. coli – strain DRC41, OD650, 24 h, E. coli filamentation project, primary screen (AID 1093).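 Also: MC1000 strain lacking acrAB efflux and sulA so SOS filamentation is blocked; test concentration not given here.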 As to conditions: E. coli DRC41 growth, higher = more signal, called active from +8 up or from −8 down.
Test [7] in a line: probe aLefty2 binding to arrayed compounds – biochemical, biotinylated probe, 635/667 nm fluorescence, primary screen (AID 1094).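 Also: score merges spot fluorescence near 667 nm with spot signal-to-noise ratio.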 The note with it: small-molecule microarray, higher = more signal.
Test [8] deals with Noggin (protein binding on small-molecule microarray). As to the kind of experiment: small molecules binding Noggin protein – biochemical, 635/667 nm fluorescence, primary screen (AID 1095).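 Also: score merges 667 nm feature fluorescence with signal to noise over triplicate slides.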 As to conditions: 635 nm fluorescence, higher = more signal.
In test [9] the target is Neurogenic locus notch homolog protein 3 (Homo sapiens) (UniProt Q9UM47). As to the kind of experiment: small molecules binding NOTCH3 protein – biochemical, 635/667 nm fluorescence, primary screen (AID 1096). As to conditions: small-molecule microarray, 635 nm fluorescence, higher = more signal.
Neurogenic locus notch homolog protein 3 (Homo sapiens), sequence (Q9UM47 whole entry, looked up): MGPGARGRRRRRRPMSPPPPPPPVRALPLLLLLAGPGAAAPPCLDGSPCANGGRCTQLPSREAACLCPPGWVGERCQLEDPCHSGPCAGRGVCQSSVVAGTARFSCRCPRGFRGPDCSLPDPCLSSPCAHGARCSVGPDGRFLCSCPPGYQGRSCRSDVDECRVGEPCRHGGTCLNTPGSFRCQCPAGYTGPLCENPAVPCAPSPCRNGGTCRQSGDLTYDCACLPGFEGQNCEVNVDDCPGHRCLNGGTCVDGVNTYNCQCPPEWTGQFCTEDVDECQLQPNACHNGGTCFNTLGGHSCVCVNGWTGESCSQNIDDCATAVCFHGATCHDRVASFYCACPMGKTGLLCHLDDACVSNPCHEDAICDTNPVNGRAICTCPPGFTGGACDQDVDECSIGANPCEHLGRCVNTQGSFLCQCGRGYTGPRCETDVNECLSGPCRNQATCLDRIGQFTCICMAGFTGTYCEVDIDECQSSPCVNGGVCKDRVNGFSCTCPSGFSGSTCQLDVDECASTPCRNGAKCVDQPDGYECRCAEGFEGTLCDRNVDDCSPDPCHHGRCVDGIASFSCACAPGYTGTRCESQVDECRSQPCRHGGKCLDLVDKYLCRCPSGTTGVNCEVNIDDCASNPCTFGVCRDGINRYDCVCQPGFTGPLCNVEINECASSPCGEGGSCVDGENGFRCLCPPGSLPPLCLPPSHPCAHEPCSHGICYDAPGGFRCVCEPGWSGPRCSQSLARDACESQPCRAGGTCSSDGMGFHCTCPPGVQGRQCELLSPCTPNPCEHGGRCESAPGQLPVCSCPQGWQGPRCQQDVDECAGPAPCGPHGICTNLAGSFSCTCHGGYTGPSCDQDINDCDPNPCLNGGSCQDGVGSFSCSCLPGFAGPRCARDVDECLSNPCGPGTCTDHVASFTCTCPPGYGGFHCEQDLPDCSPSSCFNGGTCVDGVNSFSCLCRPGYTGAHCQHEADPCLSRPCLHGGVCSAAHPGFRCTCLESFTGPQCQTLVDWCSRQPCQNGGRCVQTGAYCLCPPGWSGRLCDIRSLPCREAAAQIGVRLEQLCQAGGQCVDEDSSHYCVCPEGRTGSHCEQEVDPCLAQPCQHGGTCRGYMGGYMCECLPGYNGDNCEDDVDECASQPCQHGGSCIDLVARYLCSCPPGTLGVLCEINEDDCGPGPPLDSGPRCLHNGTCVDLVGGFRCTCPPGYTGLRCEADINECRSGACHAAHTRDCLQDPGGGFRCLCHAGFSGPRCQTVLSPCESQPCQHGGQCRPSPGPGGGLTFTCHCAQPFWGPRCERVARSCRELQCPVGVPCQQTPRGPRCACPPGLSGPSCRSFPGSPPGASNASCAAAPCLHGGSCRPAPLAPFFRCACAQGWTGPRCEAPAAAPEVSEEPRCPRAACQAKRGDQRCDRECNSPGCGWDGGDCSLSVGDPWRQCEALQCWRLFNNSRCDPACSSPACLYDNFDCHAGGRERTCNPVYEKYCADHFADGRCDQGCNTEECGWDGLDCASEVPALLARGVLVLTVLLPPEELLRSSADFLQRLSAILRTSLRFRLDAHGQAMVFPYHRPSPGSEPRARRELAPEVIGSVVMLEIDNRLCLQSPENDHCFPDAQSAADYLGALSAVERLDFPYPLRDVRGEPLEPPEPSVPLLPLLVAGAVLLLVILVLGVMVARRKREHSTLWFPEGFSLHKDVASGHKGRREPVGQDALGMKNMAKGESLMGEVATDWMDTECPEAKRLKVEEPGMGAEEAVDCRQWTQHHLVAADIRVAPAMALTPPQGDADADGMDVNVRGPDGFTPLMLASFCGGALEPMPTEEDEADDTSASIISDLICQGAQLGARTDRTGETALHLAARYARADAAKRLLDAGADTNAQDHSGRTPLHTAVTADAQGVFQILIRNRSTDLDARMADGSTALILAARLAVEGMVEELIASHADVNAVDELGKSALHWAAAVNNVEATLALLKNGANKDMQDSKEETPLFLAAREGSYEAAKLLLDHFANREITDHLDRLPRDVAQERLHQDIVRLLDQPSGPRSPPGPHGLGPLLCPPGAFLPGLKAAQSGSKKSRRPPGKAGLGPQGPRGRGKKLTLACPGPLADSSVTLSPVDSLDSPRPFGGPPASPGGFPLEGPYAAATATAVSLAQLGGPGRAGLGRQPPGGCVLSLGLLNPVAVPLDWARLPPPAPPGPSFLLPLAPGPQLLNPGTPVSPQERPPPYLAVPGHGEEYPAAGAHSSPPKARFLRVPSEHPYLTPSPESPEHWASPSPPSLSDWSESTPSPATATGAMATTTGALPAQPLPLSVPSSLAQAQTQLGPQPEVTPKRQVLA
A short description of test [10]: probe aEGFR binding to arrayed compounds – biochemical, biotinylated probe, 635/667 nm fluorescence, primary screen (AID 1097).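 Also: probe is a biotinylated anti-EGFR antibody binding compounds printed on slides; score combines fluorescence near 667 nm and signal to noise of each spot.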 The note with it: small-molecule microarray, higher = more signal.

Torsin-1A-interacting protein 2 (Homo sapiens), sequence (Q8NFQ8 whole entry, looked up): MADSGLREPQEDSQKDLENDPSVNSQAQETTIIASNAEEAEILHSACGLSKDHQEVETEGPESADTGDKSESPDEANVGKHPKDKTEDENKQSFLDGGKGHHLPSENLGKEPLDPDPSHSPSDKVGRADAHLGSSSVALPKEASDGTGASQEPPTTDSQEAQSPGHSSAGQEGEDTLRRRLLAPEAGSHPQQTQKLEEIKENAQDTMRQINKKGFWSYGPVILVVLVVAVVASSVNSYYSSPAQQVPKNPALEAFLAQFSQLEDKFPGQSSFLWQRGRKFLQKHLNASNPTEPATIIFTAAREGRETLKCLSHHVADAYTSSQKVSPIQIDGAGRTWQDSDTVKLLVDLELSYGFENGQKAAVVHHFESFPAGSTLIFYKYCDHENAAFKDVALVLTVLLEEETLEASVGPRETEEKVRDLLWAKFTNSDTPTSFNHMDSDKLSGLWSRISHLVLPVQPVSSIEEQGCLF

As to `O=C(O)[C@@]1(CCS(=O)(=O)c2ccccc2)COC(c2ccc(OCCCO)cc2)=N1`, the composite z-score in [1] was -0.16; in test [5], 2.76; in [7], 0.188; in [8], -0.754; in test [9], -0.395; in test [10], -0.0828. For the same compound, the z-score in test [2] was 0.608 (inactive); in test [3], -2.3 (inactive); in test [4], -0.717 (inactive); in [6], -0.16 (inactive).
In the case of `O=C1[C@H]2C=C(Br)[C@H](C[C@@H]2OCCCCO)[C@@]12CO2`, the composite z-score is -0.162 in [1]; -0.99 in test [5]; -0.0778 in test [7]; -0.0486 in [8]; 0.221 in [9]; -0.0409 in test [10]. In addition, the z-score was 0.176 (inactive) in test [2], -0.248 (inactive) in test [3], 0.93 (inactive) in test [4] and -1.03 (inactive) in test [6].
For the compound `CC1CC/C=C\[C@H]2OC34C=CCN(c5ccc(Cl)cc5)C(=O)[C@H]3N(CCO)C(=O)[C@]4(C)C2C(=O)O1` (stereo not given in full), the composite z-score in test [1] is 0.517; in test [5], 0.139; in test [7], -0.0619; in test [8] it was -0.504; in test [9], 0.105; in test [10], -0.166. Further, the z-score in [2] is -1.51 (inactive); in [3], -1.4 (inactive); in [4] it was -0.528 (inactive); in [6], 0.613 (inactive).
Take `CCOC(=O)C[C@H]1[C@H](OC(=O)Cc2ccc3c(c2)OCO3)[C@@H](NC(=O)c2ccc(-c3ccccc3)cc2)c2cc(OCCCO)ccc2N1C(=O)c1ccc2ccccc2n1`: the composite z-score in test [1] was 0.0972; in test [5] it was 0.417; in [7], -0.168; in test [8] it was 0.0955; in test [9], 0.257; in [10] it was -0.0661. Besides, the z-score in test [2] was -1.84 (inactive); in [3] it was -2.89 (inactive); in [4] it was -1.13 (inactive); in test [6], 1.63 (inactive).
Consider `N#Cc1ccc(NN2C(C(O)c3c(F)cccc3Cl)C=CC3C(=O)N(c4ccccc4)C(=O)C32)cc1` (stereo not given), for which the composite z-score in test [1] is 1.19; in [5], 3.53; in test [7] it was 0.222; in test [8], -0.109; in test [9], 1.06; in test [10], -0.244. Besides, the z-score in test [2] was 0.432 (inactive); in [3], 1.62 (inactive); in [4], 2.48 (inactive); in test [6], -0.62 (inactive).
On to `C=C(COC)/C(=C/C[C@@H](OC(C)=O)c1ccc(OCCO)cc1)c1cc(C(=O)OC)ccc1OC`, for which the composite z-score was 1.54 in [1]; 2.16 in test [5]; -0.027 in test [7]; 1.35 in test [8]; 1.12 in test [9]; -0.0728 in [10]. Besides, the z-score in [2] is 0.0937 (inactive); in [3], -0.51 (inactive); in test [4] it was -0.645 (inactive); in test [6], -0.018 (inactive).
In the case of `O=C1C[C@]2(c3ccc([N+](=O)[O-])cc3)C(=O)N(CCN3CCOCC3)c3cc(CO)ccc3[C@H]2N1C1CCCCC1`, the composite z-score in [1] was 1.47; in test [5], 1.1; in [7], -0.0668; in [8], -0.283; in [9] it was -0.188; in test [10], -0.112. In addition, the z-score was -0.87 (inactive) in test [2], 0.0365 (inactive) in [3], -1.6 (inactive) in [4] and 0.668 (inactive) in test [6].
For `COC(=O)[C@@]1(Cc2ccc(F)cc2)[C@H]2c3cc(C(=O)N4CCCC4)n(Cc4ccc(C)o4)c3C[C@H]2CN1C(=O)c1ccccc1`, the composite z-score came out at 0.812 in test [1]; 2.88 in test [5]; 0.381 in [7]; 1.2 in [8]; 0.556 in test [9]; 0.277 in test [10]. Moreover, the z-score was -0.849 (inactive) in [2], -0.0545 (inactive) in [3], 0.0836 (inactive) in test [4] and -0.673 (inactive) in [6].
On to `C=CCNC(=O)[C@@H]1[C@H]2C(=O)O[C@H](c3ccccc3)[C@H](c3ccccc3)N2[C@H](c2ccc(OCCO)cc2)[C@@]12C(=O)Nc1ccc(C#CCCO)cc12`, for which the composite z-score was found to be 1.52 in test [1]; 3.29 in test [5]; 0.501 in test [7]; 1.36 in [8]; 1.12 in test [9]; 0.692 in test [10]. The z-score in test [2] is 0.85 (inactive); in [3], 0.975 (inactive); in [4], 3.39 (inactive); in [6] it was -0.207 (inactive).
On to `CCOC(=O)C[C@H]1[C@H](OC(=O)Cc2ccc3c(c2)OCO3)[C@@H](NC(=O)c2ccc(-c3ccccc3)cc2)c2cc(OCCCO)ccc2N1C(=O)Cc1ccc(OC)cc1`, for which the composite z-score in test [1] is 0.81; in test [5], 0.826; in [7], 0.0163; in test [8], 0.185; in test [9] it was 0.921; in test [10], 0.0881. For the same compound, the z-score is -1.32 (inactive) in test [2], -1.09 (inactive) in test [3], 0.105 (inactive) in test [4] and 1.09 (inactive) in [6].
As for `CCCCC(=C=CC[C@@H](O)c1ccccc1OCCO)CCO`, the composite z-score is -0.144 in [1]; 1.06 in test [5]; -0.192 in test [7]; 0.201 in test [8]; -0.0525 in test [9]; -0.199 in test [10]. Further, the z-score in [2] was 0.598 (inactive); in test [3], -0.424 (inactive); in test [4] it was -0.374 (inactive); in test [6], 0.205 (inactive).
`C=C(CCCC)C(=O)CC[C@H](OC(=O)c1cccnc1)c1ccccc1OCCO`: the composite z-score in [1] is 0.449; in test [5], -0.0709; in test [7], -0.19; in test [8], 0.282; in test [9], 0.214; in test [10] it was -0.0656. Besides, the z-score in test [2] is -2.23 (inactive); in test [3] it was -2.01 (inactive); in test [4], -1.34 (inactive); in test [6] it was 0.576 (inactive).
In the case of `CCC(CC)C(O)C1C=CC2C(=O)N(C)C(=O)C2N1Nc1ccccc1` (stereo not given), the composite z-score in [1] was 1.02; in test [5], 3.07; in test [7], -0.0321; in test [8], -0.0929; in test [9], 1.06; in test [10] it was -0.0828. Also, the z-score was -0.0298 (inactive) in test [2], -0.575 (inactive) in [3], 0.0024 (inactive) in test [4] and 0.103 (inactive) in test [6].
Consider `COC(=O)[C@@]1(Cc2ccc(F)cc2)[C@H]2c3cc(C(=O)N(C)C)n(Cc4ccc(S(C)(=O)=O)cc4)c3C[C@H]2CN1C(=O)c1ccccc1`, for which the composite z-score was -0.213 in [1]; 2.23 in test [5]; 0.124 in test [7]; -0.139 in test [8]; 0.49 in test [9]; -0.0045 in test [10]. Further, the z-score in test [2] was 0.304 (inactive); in test [3] it was 1.21 (inactive); in test [4], 0.147 (inactive); in test [6] it was 0.321 (inactive).
